DT40 TDP1 no CPT – qHTS for Inhibitors of human tyrosyl-DNA phosphodiesterase 1 (TDP1): qHTS in cells in absence of CPT; DT40 Tdp1-/- hTDP1 cells, no CPT, ATP luminescence, 48 h; Potency, µM (series often up to 46.2 µM), for inactives: at the highest dose activity change, negative = growth inhibition, actives largely listed as inhibitors; 420,000 tested, 15% active; AID 686978, 2013; also: % is scaled to controls: 0 for no effect and ±100 for the full control effect; nearly all actives have a fitted effect of over 55% in size
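Luminescent ATP content (CellTiter-Glo) served as the growth readout. Knockout chicken DT40 cells expressing human TDP1 were exposed to compounds without camptothecin for a minimum 48 hr at 37 °C.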
TDP1 block – inhibitors of human tyrosyl-DNA phosphodiesterase TDP1; 350,000 tested, 0.28% active; AID 485290; Q9NUW8; recombinant TDP1, AlphaScreen DNA substrate cleavage; Potency, µM (highest dose often 130 µM), inactives show at the highest dose activity change, negative = inhibition, hits mostly inhibitors; also: % is scaled to controls: 0 for no effect and ±100 for the full control effect; nearly all actives have a fitted effect of over 40% in size
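Recombinant human Tdp1 (E. coli-expressed, 1 nM final) preincubated with compounds 15 min at room temperature, then 5'-biotin/3'-phosphotyrosine-FITC DNA substrate (15 nM final) added for 5 min. AlphaScreen beads (10 ug/ml final) added 10 min; cleavage lowers signal.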
ClpP mod – qHTS Assay for Activators of ClpP. purified B. subtilis ClpP, FRET peptide cleavage, 20 min. 340,000 tested, 1.9% active. Potency, µM (titrated, usually from 57.5 µM), without a hit: at the highest dose activity change, negative = active. AID 651965, 2013; active = well fitted falling curve with a large enough effect; inconclusive = small, poorly fitted or top-dose-only effect; inactive = no such curve, though single readings can be large or run the other way; also: the source files actives as falling curves though it sought activators and does not explain the sign; nearly all actives have a fitted effect of over 65% in size
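ClpP 10 microg/mL final, pH 8 Tris/KCl buffer with BSA, glycerol, Tween-20; compound pinned in; FRET-FV substrate; RT 20 min; Ex320/Em430; ΔFRET vs ADEP 5.8 microM, DMSO, no enzyme.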
TDP1 cell CPT – growth inhibition of DT40 Tdp1-/-;hTDP1 cells with camptothecin (screen for TDP1 inhibitors). chicken DT40 Tdp1-/-;hTDP1 cells + 20 nM CPT, ATP luminescence, 48 h. Potency, µM (titrated, usually from 46.2 µM), without a hit: at the highest dose activity change, negative = growth inhibition, most hits filed as inhibitors. 420,000 tested, 12% active. AID 686979; also: % is scaled to controls: 0 for no effect and ±100 for the full control effect; nearly all actives have a fitted effect of over 55% in size
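Chicken DT40 Tdp1-/- cells complemented with human TDP1, 400 cells/well, exposed to compounds plus 20 nM camptothecin for at least 48 h at 37 C; viability read as ATP content by CellTiter-Glo luminescence.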
* hit, by the source's call; ? = inconclusive; . = no result shown; [ ] = another dose, or the depositor's remark. Most compounds without a hit are left out; they make up all but 17% or so of the library. Unless noted, calls follow the shape of the dose curve; as a rule, active = well fitted curve in the direction sought with a large enough effect; inconclusive = small, poorly fitted or top-dose-only effect, or another doubt; inactive = no such curve, though single readings can be large; an effect the other way counts as inactive or inconclusive. Potency is read from the fitted curve at half-maximal effect.

SMILES	DT40 TDP1 no CPT	TDP1 block	ClpP mod	TDP1 cell CPT
Cc1ccc(C(C)C)c(OCCNCCc2ccccc2)c1	23µM*	.	1%	?
Cc1ccc(NC(=O)c2cc3c([nH]c2=O)CC(c2ccccc2)CC3=O)cc1 (stereo unspecified)	?	.	4%	?
CC(C)CN1CCC(=O)N(CCSc2ccc(Br)cc2)CC1	?	6%	-7%	21µM*
CCOc1ccc2cc(C3CC(c4ccco4)=NN3S(C)(=O)=O)c(=O)[nH]c2c1 (stereo unspecified)	0%	4%	-8%	-20%
O=C(Nc1cccc(Br)c1)c1ccc(CN2CCc3ccccc3C2)cc1	16µM*	.	-18%	?
O=C(Cc1c(F)cccc1Cl)OCC(=O)N1CCN(c2ccccc2)CC1	?	1%	-12%	18µM*
CCc1ccc(OCCCn2c(CCNC(=O)C3CCCCC3)nc3ccccc32)cc1	-21%	-10%	-7%	?
Cc1cccc(N2CCN(C(=O)CCc3nc4ccccc4c(=O)[nH]3)CC2)c1C	?	1%	.	-8%
Cc1cccc(-n2c(SCC(=O)NCC3CCCO3)nc3ccccc3c2=O)c1C (stereo unspecified)	23µM*	2%	-3%	15µM*
CCOC(=O)C1=C(C)NC(=O)NC1c1ccccc1OCc1c(F)cccc1Cl (stereo unspecified)	16µM*	2%	0%	23µM*
CN(c1ccccc1C(=O)Nc1cccc(Br)c1)S(=O)(=O)c1ccccc1	?	.	-2%	?
Cc1cc(Br)cn2c(Cc3cccc(F)c3)c(C3CCCCC3)nc12	?	.	-1%	?
COc1ccccc1Nc1nc2ccc(C)cc2n2cnnc12	18µM*	.	4%	?
CCOc1cc(/C=N/NC(=O)c2cccnc2)cc(Br)c1OCC(N)=O	-20%	-8%	.	4%
COc1ccc(/C=C\c2onc(C)c2S(=O)(=O)N2CCC(C(=O)Nc3ccc(Cl)cc3)CC2)cc1	?	2%	-2%	-12%
Cc1cc(C)c(C(=O)c2ccccc2C(=O)O)c(C)c1	?	.	-4%	-7%
COc1ccc(-n2c(SCC(=O)C(C)(C)C)nc3c(sc(=S)n3-c3ccccc3)c2=O)c(OC)c1	12µM*	.	1%	13µM*
Cc1cccc(-n2c(C)cc(C(=O)C(=O)Nc3ccccc3F)c2C)c1C	?	6%	-1%	?
Cc1c(F)cccc1NS(=O)(=O)c1ccc(N2CCCC2=O)cc1	-17%	.	.	23%
O=C(Cc1cccs1)N[C@@H]1C(=O)N2C(C(=O)[O-])=C(C[n+]3ccccc3)CS[C@H]12	-14%	.	.	-3%
COc1ccc(CCNc2oc(-c3ccco3)nc2C#N)cc1	?	2%	28µM*	?
COc1ccc(CCNCC(O)Cn2c3ccccc3c3ccccc32)cc1OC (stereo unspecified)	12µM*	5%	-4%	13µM*
COc1cc(/C=C2/SC(=O)N(Cc3ccccc3Cl)C2=O)ccc1OCc1ccncc1	?	2%	0%	18µM*
COc1ccc(Cl)cc1NC(=O)CN1C(=O)C(C)(C)c2cc(S(=O)(=O)N3CCCCC3)ccc21	?	3%	-3%	?
O=C1OC(c2ccc(O)cc2)(c2ccc(O)cc2)c2ccccc21	?	1%	1%	?
SMILES	DT40 TDP1 no CPT	TDP1 block	ClpP mod	TDP1 cell CPT
CCCCCSc1nc2c(cnn2-c2ccc(F)cc2)c(=O)[nH]1	23µM*	.	.	?
Cc1onc(-c2c(F)cccc2Cl)c1C(=O)Nc1cccc2nsnc12	3.7µM*	.	-21%	16µM*
COCOc1cc(O)c(C(=O)/C=C/c2ccccc2)c(OCOC)c1	18µM*	.	4%	15µM*
CCN1CCN(c2ncnc3c2cnn3-c2cc(Cl)ccc2C)CC1	?	8%	-2%	?
COc1cc(OC)c(-c2nc3cnccc3n2C)cc1OC	0%	7%	-6%	6%
O=C(NCc1ccccn1)C(=O)N/N=C/c1ccccc1O	23µM*	.	.	?
CCOC(=O)[C@]12CCC=C1N(Cc1cccc3ccccc13)C(=O)[C@H](CC(=O)NCC13CC4CC(CC(C4)C1)C3)C2	?	.	-2%	21µM*
COc1cccc(CNC(=O)c2ccc(C(=O)NCc3cccc(OC)c3)cc2)c1	16%	4%	2%	8%
CCCCCCCCCCCC(=O)NC(C(=O)OCC)C(O)c1cccc([N+](=O)[O-])c1 (stereo unspecified)	23µM*	6%	3%	16µM*
CCn1c(SCC(N)=O)nnc1-c1ccc(S(=O)(=O)N2CCN(C)CC2)cc1	-10%	0%	32µM*	-1%
N#Cc1ccccc1Cn1c(=O)n(CCCCC(=O)NCc2ccc3c(c2)OCO3)c(=O)c2ccccc21	-12%	-1%	-2%	?
CCC(=O)OCCNc1cc(Sc2nc3ccccc3s2)c2nonc2c1[N+](=O)[O-]	2.1µM*	9%	-4%	1.6µM*
Nc1cccc2c1C(=O)N(C(=O)/C=C/c1ccc(F)cc1)C2=O	23µM*	0%	-15%	16µM*
CN1CCc2c(sc(NC(=O)c3ccc(S(=O)(=O)N4CCCC4)cc3)c2C(N)=O)C1	16µM*	4%	-3%	?
O=C(C[n+]1ccncc1)c1cccc2ccccc12	?	.	1%	?
COc1ccc(-n2c(/C=C/c3ccccc3F)nc3cc(OC)c(OC)cc3c2=O)cc1Cl	18µM*	5%	?	15µM*
CCc1ccc(NC(=O)CSC2=Nc3ccccc3C3=NC(CC(=O)NC4CCCCC4)C(=O)N23)cc1 (stereo unspecified)	9.2µM*	3%	0%	12µM*
Cc1ccc(CNC(=O)c2ccc3c(c2)S(=O)(=O)c2ccccc2C3=O)o1	16µM*	.	2%	?
CC[C@]12c3[nH]c4cc(-c5ccco5)ccc4c3CCN1C(=O)[C@@H](CC(=O)NCc1ccco1)C[C@@H]2C(=O)N1CCN(C(=O)c2ccco2)CC1	?	4%[56.1 µM]	-23%	?
Cc1cccc(C)c1NC(=O)c1sc(-n2nc(C)c(Cc3ccccc3)c2C)nc1C	?	-1%	-6%	?
Cc1cc(OC(C)C(=O)N(Cc2ccco2)Cc2ccco2)cc(C)c1Cl (stereo unspecified)	9.2µM*	2%	-3%	15µM*
CCOC(=O)c1ccc(NC(=O)c2cc3ccccc3o2)cc1	?	2%	?	?
Cc1ccc(C)c(N2CCN(C(=O)c3cc(C)nc4c3c(C)nn4-c3ccccc3)CC2)c1	18µM*	-2%	?	?
CC(=O)c1ccc(N2CCN(C(=O)c3cc(-c4cccnc4)nc4ccc(Br)cc34)CC2)cc1	18µM*	1%	.	?
N#Cc1c(/N=C/c2cc3ccccc3s2)sc2c1CCC2	23µM*	1%[56.1 µM]	-9%	?
CN1CCN(c2ncnc3c2ncn3[C@H]2CN(Cc3ccc(F)cc3)C[C@@H](CO)O2)CC1	-20%	.	2%	?
